Results filed as inconclusive are left out. Active and inactive are the calls of the source. Calls follow the shape of the dose curve; as a rule, active = well fitted inhibition curve with a large enough effect; inconclusive = small, poorly fitted or top-dose-only effect; inactive = flat fitted curve, though single readings scatter.
Assay: qHTS of Trypanosoma Brucei Inhibitors: LOPAC Validation (AID 624147)
Details: purified enzyme assay, luminescence, 45 min; series mostly up to 57.5 µM
Procedure, shortened: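 T. brucei PYK with substrate was exposed to pin-transferred compounds across a concentration series, then started with 130 uM ADP (final). After 45 min at room temperature, Kinase-Glo Plus luminescence was read, normalized and curve-fitted.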

Row | Structure (SMILES) | outcome
1 | CCN(CC)CCCC(C)Nc1c2ccc(Cl)cc2nc2ccc(OC)cc12 (centres undefined) | inactive
2 | CC(C)NC[C@H](O)c1ccc(O)c(O)c1 | inactive
3 | Nc1ncnc2c1ncn2[C@@H]1O[C@H](CO)[C@@H](O)[C@H]1O | inactive
4 | CCN(CC)CCNC(=O)c1cc(Cl)c(N)cc1OC | inactive

— PubChem BioAssay (NCATS)
